Source: PubChem BioAssay (NCATS)
Records with an inconclusive call do not appear. Active and inactive are the calls of the source. Unless noted, calls come from the whole dose curve; as a rule, active = well fitted curve in either direction with a large enough effect (not every such curve was filed as active); inconclusive = small, poorly fitted or top-dose-only effect, or another doubt; inactive = flat fitted curve, though single readings scatter.

Legend:
[1] = target: Lysosomal acid glucosylceramidase (Homo sapiens) (UniProt P04062); assay: Glucocerebrosidase-p2 (AID 348; in the data active = potency below about 10 µM; note: potency is the fitted concentration of half-maximal effect); details: purified GBA, blue fluorogenic substrate, 40 min
Lysosomal acid glucosylceramidase (Homo sapiens), sequence (P04062 whole entry, looked up): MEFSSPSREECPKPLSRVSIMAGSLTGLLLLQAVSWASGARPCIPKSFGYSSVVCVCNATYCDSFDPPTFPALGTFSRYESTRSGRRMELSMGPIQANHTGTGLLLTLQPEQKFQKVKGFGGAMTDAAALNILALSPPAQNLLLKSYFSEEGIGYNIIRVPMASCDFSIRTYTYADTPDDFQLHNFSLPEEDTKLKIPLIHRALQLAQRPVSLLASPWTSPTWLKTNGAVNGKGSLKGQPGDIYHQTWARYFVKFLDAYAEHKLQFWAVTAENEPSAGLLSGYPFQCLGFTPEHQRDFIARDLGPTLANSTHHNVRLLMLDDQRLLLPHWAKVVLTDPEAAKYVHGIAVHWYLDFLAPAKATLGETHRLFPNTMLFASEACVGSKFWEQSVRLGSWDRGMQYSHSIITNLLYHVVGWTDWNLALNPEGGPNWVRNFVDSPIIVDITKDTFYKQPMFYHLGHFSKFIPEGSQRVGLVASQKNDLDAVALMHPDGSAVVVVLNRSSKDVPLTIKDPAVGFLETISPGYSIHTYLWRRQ
How it was run: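 Compounds titrated from 0.6 nM upwards against 0.2 nM enzyme in pH 5.9 citric acid/KH2PO4, taurocholate, tween-20; blue fluorogenic substrate 80 uM, 40 min room temperature, stopped and read Ex 365/Em 440 for AC50.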

[2] = AP1 Signaling Pathway (AID 357); details: ME-180 AP-1-bla reporter, EGF-induced, beta-lactamase ratio, 5 h; at 7.69 µM (top of the series) unless noted; note: % is set by controls: 0 for no effect and ±100 for the full control effect
How it was run: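 ME-180 cells with beta-lactamase reporter under AP-1 response element, stimulated with EC50 EGF; compounds tested in titration series, 5 h at 37 °C. CCF4 substrate added 2.5 h at room temperature; 460/530 nm emission ratio gave %activity and AC50.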

[3] = target: Cytochrome P450 1A2 (Homo sapiens) (UniProt P05177); assay: p450-cyp1a2 (AID 410; calls by dose curve; note: potency is the fitted concentration of half-maximal effect); details: recombinant CYP1A2, luciferin-ME demethylation, luminescence; series mostly up to 57 µM
Cytochrome P450 1A2 (Homo sapiens), sequence (P05177 whole entry, looked up): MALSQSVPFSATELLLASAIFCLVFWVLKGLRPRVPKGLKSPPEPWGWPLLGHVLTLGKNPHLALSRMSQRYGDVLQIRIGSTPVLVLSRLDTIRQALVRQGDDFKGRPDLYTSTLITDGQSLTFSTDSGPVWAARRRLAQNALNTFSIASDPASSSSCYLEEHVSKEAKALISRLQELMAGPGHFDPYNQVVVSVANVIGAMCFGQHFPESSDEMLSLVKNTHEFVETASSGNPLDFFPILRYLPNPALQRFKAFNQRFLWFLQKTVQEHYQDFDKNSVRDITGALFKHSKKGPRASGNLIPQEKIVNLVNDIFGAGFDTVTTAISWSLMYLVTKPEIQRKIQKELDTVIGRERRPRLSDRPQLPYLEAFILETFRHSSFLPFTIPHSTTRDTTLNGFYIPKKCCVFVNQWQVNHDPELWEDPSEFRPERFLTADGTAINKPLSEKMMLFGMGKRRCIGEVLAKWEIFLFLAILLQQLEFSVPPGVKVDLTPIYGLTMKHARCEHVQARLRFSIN
How it was run: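 Human CYP1A2 (20nM) demethylated Luciferin-ME at its Km (100uM) in 100mM KPO4. After 10 min compound preincubation, NADPH regeneration ran the reaction 60 min at room temperature. Luciferin was read by luminescence, normalized to 57 uM furafylline.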

[4] = NFAT Signaling Pathway (AID 444); details: Jurkat NFAT-bla M1, carbachol, beta-lactamase ratio, 5 h; at 7.69 µM (top of the series) unless noted;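 note: carbachol stimulus at about its EC50 of 1 µM final; % is set by controls: 0 for no effect and ±100 for the full control effect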
How it was run: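 Read-out: CCF4 FRET ratio (460 nm/530 nm) after 1 h RT dye loading, used for %activity and AC50 from titration series. Cells: Jurkat NFAT-β-lactamase/M1 line, treated with compound plus 1 uM carbachol for 5 h, 37 °C.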

[5] = Stat Signaling Pathway (AID 446); details: ME-180 SIE beta-lactamase reporter, IL-6 stimulated, 5 h; at 7.69 µM (top of the series) unless noted;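 note: ME-180 cervical cancer cells given 40 pM IL-6 alongside compound; SIE-controlled beta-lactamase reporter measured as 460/530 nm FRET emission ratio; % is set by controls: 0 for no effect and ±100 for the full control effect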
How it was run: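 IL-6/STAT signaling read in ME-180 cells via an SIE beta-lactamase reporter. Stimulus was 40 pM IL-6 (its AC50) for 5 hrs, so both activation and inhibition register.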

[6] = target: Glucocorticoid receptor (Homo sapiens) (UniProt P04150); assay: GR-GFP Redistribution (AID 450;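 active = compounds whose dose series gives a full or clear partial fitted curve of increased nuclear translocation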; note: potency is the fitted concentration of half-maximal effect); details: U2OS GR-GFP nuclear translocation, laser cytometry, 2 h
Glucocorticoid receptor (Homo sapiens), sequence (P04150 whole entry, looked up, the tested form may be a part): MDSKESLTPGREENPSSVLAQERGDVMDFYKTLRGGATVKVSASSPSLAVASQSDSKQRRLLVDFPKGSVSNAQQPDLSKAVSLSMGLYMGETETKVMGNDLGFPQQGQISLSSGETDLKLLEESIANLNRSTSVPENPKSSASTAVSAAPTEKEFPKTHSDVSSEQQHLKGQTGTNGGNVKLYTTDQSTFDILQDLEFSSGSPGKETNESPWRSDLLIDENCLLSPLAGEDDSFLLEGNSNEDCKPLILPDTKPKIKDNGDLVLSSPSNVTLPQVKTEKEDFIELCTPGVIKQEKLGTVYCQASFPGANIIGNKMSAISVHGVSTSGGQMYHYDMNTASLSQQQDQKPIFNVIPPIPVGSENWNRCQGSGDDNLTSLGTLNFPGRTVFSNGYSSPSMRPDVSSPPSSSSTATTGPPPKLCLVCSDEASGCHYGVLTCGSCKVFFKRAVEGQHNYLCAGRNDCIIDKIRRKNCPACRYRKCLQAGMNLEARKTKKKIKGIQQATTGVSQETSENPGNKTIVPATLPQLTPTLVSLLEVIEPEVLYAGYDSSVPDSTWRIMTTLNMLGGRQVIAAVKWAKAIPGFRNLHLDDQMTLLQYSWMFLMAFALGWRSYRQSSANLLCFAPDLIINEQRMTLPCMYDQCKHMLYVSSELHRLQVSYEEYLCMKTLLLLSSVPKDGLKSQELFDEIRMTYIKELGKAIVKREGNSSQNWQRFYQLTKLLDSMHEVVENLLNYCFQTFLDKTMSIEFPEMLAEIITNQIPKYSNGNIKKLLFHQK

[7] = target: Glucocorticoid receptor (Homo sapiens) (UniProt P04150); assay: GR-EFC Redistribution (AID 451; calls by dose curve; note: potency is the fitted concentration of half-maximal effect); details: CHO-K1 GR-EFC translocation, beta-gal luminescence, 2 h
How it was run: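 Translocation of GR-ED fusion to nuclear EA restores b-gal, read by luminescence after 1 h room-temperature detection. Engineered CHO-K1 biosensor cells, 1,000/well, exposed 2 h at 37 C to titrations up to 46 uM final.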

[8] = target: Mitogen-activated protein kinase 10 (Mus musculus) (UniProt Q61831); assay: JNK3 AlphaScreen Assay (AID 530); details: JNK3 lysate, c-Jun phosphorylation; series mostly up to 57.1 µM;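 note: kinase came from lysate of stimulated human HepG2 cells; signal reports phosphorylation of biotinylated GST-cJun 1-79 at Ser73 with 10 µM ATP; % is set by controls: 0 for no effect and ±100 for the full control effect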
How it was run: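 Room-temperature AlphaScreen kinase assay; pre-activated HepG2 lysate as JNK3 source, biotin-GST-cJun(1-79) substrate, 10 uM ATP, compound 15 min preincubation.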

[9] = target: 3',5'-cyclic-AMP phosphodiesterase 4B (Homo sapiens) (UniProt Q07343); assay: qHTS Assay for Inhibitors of PDE-IV (AID 607; active = well fitted activation curve with a large enough effect in the main read-out, with a control signal flat, not every such curve was filed as active; note: % of control where 0% means no effect); details: HEK293 ACTOne CNG channel cells, membrane potential fluorescence; series mostly up to 22.9 µM
3',5'-cyclic-AMP phosphodiesterase 4B (Homo sapiens), sequence (Q07343 whole entry, looked up): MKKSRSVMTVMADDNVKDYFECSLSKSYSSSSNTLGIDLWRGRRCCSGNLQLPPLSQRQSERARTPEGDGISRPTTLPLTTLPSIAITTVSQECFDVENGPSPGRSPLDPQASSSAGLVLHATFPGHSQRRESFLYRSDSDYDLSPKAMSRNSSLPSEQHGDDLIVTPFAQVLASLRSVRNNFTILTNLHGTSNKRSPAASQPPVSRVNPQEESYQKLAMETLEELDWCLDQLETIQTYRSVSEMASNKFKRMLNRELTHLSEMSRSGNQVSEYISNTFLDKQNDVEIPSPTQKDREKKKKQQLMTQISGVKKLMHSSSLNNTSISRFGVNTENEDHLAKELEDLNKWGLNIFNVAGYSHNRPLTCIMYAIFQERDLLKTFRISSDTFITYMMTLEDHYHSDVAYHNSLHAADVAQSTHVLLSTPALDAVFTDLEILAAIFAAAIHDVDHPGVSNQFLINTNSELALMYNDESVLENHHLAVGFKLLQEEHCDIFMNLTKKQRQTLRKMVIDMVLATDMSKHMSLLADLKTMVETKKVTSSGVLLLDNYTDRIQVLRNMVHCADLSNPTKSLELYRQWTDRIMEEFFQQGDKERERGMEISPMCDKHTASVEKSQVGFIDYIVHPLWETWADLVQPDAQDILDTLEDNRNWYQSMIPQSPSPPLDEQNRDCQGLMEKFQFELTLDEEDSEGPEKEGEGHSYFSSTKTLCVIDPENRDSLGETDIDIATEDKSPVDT
How it was run: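 Live HEK293 cells with a modified cyclic nucleotide-gated (CNG) channel report intracellular cAMP via membrane-potential dye fluorescence (ex 535/em 590 nm). Endogenous PDE-IV was targeted. Compounds were tested at up to 22.9 uM final; RO 20-1724 100 uM served as control.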

[10] = target: Cytochrome P450 3A4 (Homo sapiens) (UniProt P08684); assay: qHTS Assay for Inhibitors and Substrates of Cytochrome P450 3A4 (AID 884; active = well fitted curve in the direction sought with a large enough effect; an effect the other way counts as inactive or inconclusive; note: potency is the fitted concentration of half-maximal effect; nearly all actives have a fitted effect of over 50% in size); details: recombinant CYP3A4, Luciferin-PPXE luminescence; series mostly up to 57.1 µM
Cytochrome P450 3A4 (Homo sapiens), sequence (P08684 whole entry, looked up): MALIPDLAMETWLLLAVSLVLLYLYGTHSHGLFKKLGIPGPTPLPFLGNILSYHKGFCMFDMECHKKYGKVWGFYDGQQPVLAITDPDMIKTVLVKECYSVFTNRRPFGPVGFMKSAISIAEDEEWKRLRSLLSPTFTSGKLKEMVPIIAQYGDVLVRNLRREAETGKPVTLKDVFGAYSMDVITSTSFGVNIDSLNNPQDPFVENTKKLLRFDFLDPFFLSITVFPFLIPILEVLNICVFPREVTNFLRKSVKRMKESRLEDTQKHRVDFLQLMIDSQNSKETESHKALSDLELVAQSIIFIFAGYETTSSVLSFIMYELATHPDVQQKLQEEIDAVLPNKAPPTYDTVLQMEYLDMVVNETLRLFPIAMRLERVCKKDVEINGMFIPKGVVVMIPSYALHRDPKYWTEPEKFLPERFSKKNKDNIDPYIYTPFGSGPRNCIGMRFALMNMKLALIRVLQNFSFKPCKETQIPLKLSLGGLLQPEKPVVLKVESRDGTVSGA
How it was run: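 20 nM human CYP3A4 with 25 uM Luciferin-PPXE (at KM) in 200 mM KPO4, preincubated 10 min with compound; NADPH regeneration started a 60 min RT reaction. Luciferin detected by luminescence, normalized to 57 uM ketoconazole as full inhibition.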

[11] = target: Cytochrome P450 3A4 (Homo sapiens) (UniProt P08684); assay: qHTS Assay for Activators of Cytochrome P450 3A4 (AID 885; active = well fitted curve in the direction sought with a large enough effect; an effect the other way counts as inactive or inconclusive; note: nearly all actives have a fitted effect of over 65% in size); details: recombinant CYP3A4, Luciferin-PPXE luminescence, 60 min; series mostly up to 57.1 µM
How it was run: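 Quantitative HTS format: compounds preincubated with 20nM human CYP3A4 and Luciferin-PPXE substrate at KM, reaction started by NADPH regeneration, stopped after 60 min, luciferase luminescence read 20 min later.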

[12] = target: Cytochrome P450 2D6 (Homo sapiens) (UniProt P10635); assay: qHTS Assay for Inhibitors and Substrates of Cytochrome P450 2D6 (AID 891; active = well fitted curve in the direction sought with a large enough effect; an effect the other way counts as inactive or inconclusive; note: potency is the fitted concentration of half-maximal effect; nearly all actives have a fitted effect of over 60% in size); details: recombinant CYP2D6, luciferin-ME EGE luminescence; series mostly up to 57.1 µM
Cytochrome P450 2D6 (Homo sapiens), sequence (P10635 whole entry, looked up): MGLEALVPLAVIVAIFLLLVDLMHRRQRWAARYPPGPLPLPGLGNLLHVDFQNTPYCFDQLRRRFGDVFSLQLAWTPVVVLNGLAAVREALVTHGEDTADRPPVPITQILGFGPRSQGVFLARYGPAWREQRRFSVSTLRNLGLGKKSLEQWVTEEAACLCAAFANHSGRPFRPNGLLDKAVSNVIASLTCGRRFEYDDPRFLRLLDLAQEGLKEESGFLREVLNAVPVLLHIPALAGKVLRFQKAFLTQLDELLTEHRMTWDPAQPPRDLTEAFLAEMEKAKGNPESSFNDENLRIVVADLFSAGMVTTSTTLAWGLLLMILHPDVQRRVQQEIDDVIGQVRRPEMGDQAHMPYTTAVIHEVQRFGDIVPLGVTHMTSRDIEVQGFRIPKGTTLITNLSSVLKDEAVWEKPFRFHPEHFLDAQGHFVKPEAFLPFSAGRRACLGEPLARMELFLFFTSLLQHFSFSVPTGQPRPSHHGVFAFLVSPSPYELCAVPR
How it was run: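 Human CYP2D6 (5 nM) with 30 uM Luciferin-ME EGE (at Km) in 100 mM KPO4, compound preincubated 10 min, then NADPH regeneration system for 60 min at room temperature. Luciferin read by luminescence; normalized to 1.43 uM quinidine.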

[13] = target: Cytochrome P450 2C19 (Homo sapiens) (UniProt P33261); assay: qHTS Assay for Inhibitors and Substrates of Cytochrome P450 2C19 (AID 899; active = well fitted curve in the direction sought with a large enough effect; an effect the other way counts as inactive or inconclusive; note: potency is the fitted concentration of half-maximal effect; nearly all actives have a fitted effect of over 60% in size); details: recombinant CYP2C19, luciferin-H EGE luminescence; series mostly up to 57.1 µM
Cytochrome P450 2C19 (Homo sapiens), sequence (P33261 whole entry, looked up): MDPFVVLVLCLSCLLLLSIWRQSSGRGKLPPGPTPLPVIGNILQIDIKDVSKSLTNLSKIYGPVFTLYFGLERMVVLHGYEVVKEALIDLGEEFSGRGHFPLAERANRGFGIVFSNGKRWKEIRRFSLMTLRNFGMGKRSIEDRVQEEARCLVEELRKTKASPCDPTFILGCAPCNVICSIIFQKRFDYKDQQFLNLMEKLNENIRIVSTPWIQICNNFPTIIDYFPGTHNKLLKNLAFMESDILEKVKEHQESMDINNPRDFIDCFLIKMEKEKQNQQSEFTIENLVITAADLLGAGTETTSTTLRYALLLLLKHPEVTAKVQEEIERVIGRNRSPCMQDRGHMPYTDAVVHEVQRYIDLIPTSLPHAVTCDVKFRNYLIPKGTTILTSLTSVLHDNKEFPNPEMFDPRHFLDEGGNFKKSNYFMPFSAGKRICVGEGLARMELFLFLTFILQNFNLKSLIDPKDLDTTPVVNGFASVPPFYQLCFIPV
How it was run: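 Reactions contain 5nM enzyme, 10uM Luciferin-H EGE (KM) and 50mM KPO4; compound preincubates 10 min at 37C, NADPH regeneration starts turnover for 60 min. Luminescence after detection reagent gives activity.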

[14] = Confirmation and Secondary Assay for Modulators of Hemoglobin Beta Chain Splicing at IVS2 654 locus (AID 910; active = well fitted curve in the direction sought with a large enough effect; an effect the other way counts as inactive or inconclusive;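 note: HeLa cells stably carrying EGFP split by mutant beta-globin IVS2-654 intron; per-well total GFP intensity by laser scanning cytometry after 2-day treatment; % of control where 0% means no effect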); details: HeLa EGFP-654 splicing reporter, GFP fluorescence, 48 h; series mostly up to 38.3 µM
How it was run: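 Readout: per-well total peak green fluorescence (488 nm ex, 500–520 nm em) from objects 5–250 µm, reflecting correct splicing of an EGFP-654 reporter. Compounds were applied for 2 days at 37 °C to overnight-plated HeLa EGFP-654 cells; controls were DMSO and 500 nM IVS2-654 PNA.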

[15] = Confirmation and Secondary Assay for Modulators of Hemoglobin Beta Chain Splicing at IVS2 705 locus (AID 930; active = well fitted curve in the direction sought with a large enough effect; an effect the other way counts as inactive or inconclusive;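 note: HeLa cells stably expressing the EGFP-705 splicing reporter; GFP fluorescence per well restored by corrected splicing of the IVS2-705 intron in EGFP; % of control where 0% means no effect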); details: HeLa EGFP-705 splicing reporter, GFP fluorescence, 48 h; series mostly up to 38.3 µM
How it was run: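 Assay measures total GFP intensity per well in HeLa EGFP-705 cells after 2 days with compound; mis-splicing normally truncates EGFP, so fluorescence indicates corrected splicing.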

[16] = qHTS Assay for Lipid Storage Modulators (AID 1519; calls by dose curve); details: Drosophila S3 cells, BODIPY lipid droplet/cell ratio, laser cytometry, cells loaded with oleic acid; for activity change, negative = inhibition: at 57.5 µM (top of the series)
How it was run: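 Cells seeded at 5,000 per well were treated with compounds over a concentration series and loaded with oleic acid (400 uM, as added). Lipid droplet fluorescence (488 nm excitation, 500-530 nm channel) was read by laser-scanning cytometry and normalized to 20 uM Triacsin C.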

[17] = Primary qHTS for small molecule stabilizers of the endoplasmic reticulum resident proteome: Secreted ER Calcium Modulated Protein (SERCaMP) assay (AID 1508630; active = well fitted curve in the direction sought with a large enough effect; an effect the other way counts as inactive or inconclusive; note: % is set by controls: 0 for no effect and ±100 for the full control effect); details: SH-SY5Y GLuc-SERCaMP (Gaussia luciferase released on ER calcium loss) secretion, thapsigargin, luminescence; series mostly up to 38.4 µM
How it was run: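 GLuc-SERCaMP-expressing SH-SY5Y cells, pretreated 16 h with compound, are challenged with thapsigargin to empty ER calcium stores; after 4 h, coelenterazine is added directly to the medium and luminescence is imaged.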

[18] = qHTS Assay for Identification of Small Molecule Agonists for Hypoxia Response Element Signaling Pathway (AID 914; active = well fitted activation curve with a large enough effect in the signal ratio, with a control signal flat, not every such curve was filed as active; the % refers to the signal ratio; note: potency is the fitted concentration of half-maximal effect; for activation: % of control where 0% means no effect); details: ME-180 (cervical carcinoma) HRE-bla reporter, beta-lactamase ratio, CoCl2, 17 h; activation: stronger effect = higher value
How it was run: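 Compounds in a titration series were added to ME-180 reporter cells alongside an EC50 level of CoCl2. After 17 hours, beta-lactamase activity was read as the 460nm/530nm emission ratio of CCF4, giving AC50 values.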

[19] = target: Cytochrome P450 2C9 (Homo sapiens) (UniProt P11712); assay: qHTS Assay for Inhibitors and Substrates of Cytochrome P450 2C9 (AID 883; active = well fitted curve in the direction sought with a large enough effect; an effect the other way counts as inactive or inconclusive; note: % is set by controls: 0 for no effect and ±100 for the full control effect; nearly all actives have a fitted effect of over 60% in size); details: recombinant CYP2C9, luciferin-H luminescence, 60 min; series mostly up to 57.1 µM
Cytochrome P450 2C9 (Homo sapiens), sequence (P11712 whole entry, looked up): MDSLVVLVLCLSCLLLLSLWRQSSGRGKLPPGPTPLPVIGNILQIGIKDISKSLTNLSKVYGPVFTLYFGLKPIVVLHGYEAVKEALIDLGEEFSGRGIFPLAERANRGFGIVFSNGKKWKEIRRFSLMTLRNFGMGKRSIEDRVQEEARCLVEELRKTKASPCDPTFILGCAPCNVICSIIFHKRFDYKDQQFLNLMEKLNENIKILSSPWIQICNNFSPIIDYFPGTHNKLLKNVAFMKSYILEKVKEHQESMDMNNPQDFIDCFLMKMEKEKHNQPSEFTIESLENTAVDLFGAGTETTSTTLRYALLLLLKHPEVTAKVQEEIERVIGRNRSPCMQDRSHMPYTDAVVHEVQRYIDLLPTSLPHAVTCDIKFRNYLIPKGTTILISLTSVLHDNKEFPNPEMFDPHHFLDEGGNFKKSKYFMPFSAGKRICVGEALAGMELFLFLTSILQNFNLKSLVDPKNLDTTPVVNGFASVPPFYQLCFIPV
How it was run: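 Turnover of Luciferin-H (100uM, KM) by 10nM human CYP2C9 was measured over 60 min at 37C with NADPH regeneration; inhibitors and some substrates reduce luminescence. Data normalized to sulphaphenazole 57uM.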

[20] = measured here: cell count channel max response
[21] = measured here: lipid channel max response

Cc1cccc(CNc2ccnc(-c3cccnc3)n2)c1
-7.71%: max response [16, 20]
-5.64%: max response [16, 21]
inactive: Potency [1] > 11.4 µM | activity change, negative = inhibition [2] -18.1% | activity change, negative = inhibition [4] 10.6% | activity, negative = inhibition [5] 1.1% | Potency [6] > 46 µM | Potency [7] > 46 µM | outcome [8] | Potency [9] | Potency [11] | outcome [14] | outcome [15] | activity change, negative = inhibition [16] 8.22% | Potency [17]
active: Potency [3] 0.126 µM | Potency [10] 0.501 µM | Potency [12] 0.631 µM | Potency [13] 2.51 µM

CC(=O)NCCNc1nc(-c2ccccc2Cl)nc2ccccc12
20.7%: max response [16, 21]
inactive: Potency [1] > 11.4 µM | activity change, negative = inhibition [2] 22.6% | activity change, negative = inhibition [4] -5.34% | activity, negative = inhibition [5] -10.3% | Potency [6] > 46 µM | Potency [7] > 46 µM | outcome [8] | Potency [9] | Potency [11] | outcome [14] | activation [18] 19.9% | outcome [15] | activity change, negative = inhibition [16] 8.12% | Potency [17]
active: Potency [3] 7.94 µM | Potency [13] 3.98 µM
11.5%: max response [16, 20]

CN(C)c1ncc2ncc(=O)n(CCC#N)c2n1
29.8%: max response [16, 21]
25.3%: max response [16, 20]
active: Potency [3] 12.6 µM
inactive: Potency [1] > 11.4 µM | activity change, negative = inhibition [2] -12.7% | activity change, negative = inhibition [4] 3.55% | activity, negative = inhibition [5] -2.2% | Potency [6] > 9.22 µM | Potency [7] > 46 µM | outcome [8] | Potency [19] | activity change, negative = inhibition [16] 2.4% | Potency [17]

Cc1cccc(CNc2ccnc(-c3ccoc3)n2)c1
inactive: Potency [1] > 11.4 µM | activity change, negative = inhibition [2] 0.94% | activity change, negative = inhibition [4] 0.371% | activity, negative = inhibition [5] 6.16% | Potency [6] > 46 µM | Potency [7] > 46 µM | outcome [8] | Potency [9] | Potency [11] | outcome [14] | outcome [15] | activity change, negative = inhibition [16] 6.91% | Potency [17]
4.61%: max response [16, 21]
1.7%: max response [16, 20]
active: Potency [3] 2 µM

Cc1nc2cnc(Nc3ccccc3)nc2n(C)c1=O
9.14%: max response [16, 20]
active: Potency [3] 1.26 µM
2.52%: max response [16, 21]
inactive: Potency [1] > 11.4 µM | activity change, negative = inhibition [2] -16.6% | activity change, negative = inhibition [4] -8.95% | activity, negative = inhibition [5] -15.2% | Potency [6] > 9.22 µM | Potency [7] > 46 µM | outcome [8] | Potency [9] | Potency [11] | activity change, negative = inhibition [16] -9.81% | Potency [17]

COc1ncc2nc(-c3cccs3)c(=O)n(-c3ccccc3)c2n1
active: Potency [3] 2 µM | Potency [18] 3.16 µM
-2.75%: max response [16, 21]
-0.0529%: max response [16, 20]
inactive: Potency [1] > 11.4 µM | activity change, negative = inhibition [2] -4.36% | activity change, negative = inhibition [4] -4.96% | activity, negative = inhibition [5] 17.5% | Potency [6] > 9.22 µM | Potency [7] > 46 µM | outcome [8] | Potency [9] | activity change, negative = inhibition [16] -3.04% | Potency [17]
